Source: the supplement of paper PMC10849652
The full data set covers some 7,900 targets. This sample favours those with a hit. About 0.6% of all pairs of compound and target were hits. Values without a mark were called inactive.

Compound: O=C(CCCCCCNC(=O)c1cnc(N(c2ccccc2)c2ccccc2Cl)nc1)NO [citarinostat]
Experiment: log2 fold change, soluble protein after heating vs DMSO (PISA); higher = thermal stabilisation; K562 cells, 10 uM, 30 min; active = over 0.2 and 3.5 SD of the protein, either way, in both replicates (recomputed)
Method in brief: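 K562 cells at 2×10^6 cells/mL were treated for 30 min with 10 μM compound, and aliquots were heated for 3 min over 48°C-58°C before pooling. Extraction used PBS with 0.5% NP-40 at 4°C, and soluble protein was the supernatant after 21,000xg for 90 min, measured by TMTpro 16plex LC-MS/MS with channel sums equalised. Thermal stability values, relative to control samples and from duplicates, are log2 fold changes.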

Sequence of UniProt P51532 (P51532 whole entry, looked up): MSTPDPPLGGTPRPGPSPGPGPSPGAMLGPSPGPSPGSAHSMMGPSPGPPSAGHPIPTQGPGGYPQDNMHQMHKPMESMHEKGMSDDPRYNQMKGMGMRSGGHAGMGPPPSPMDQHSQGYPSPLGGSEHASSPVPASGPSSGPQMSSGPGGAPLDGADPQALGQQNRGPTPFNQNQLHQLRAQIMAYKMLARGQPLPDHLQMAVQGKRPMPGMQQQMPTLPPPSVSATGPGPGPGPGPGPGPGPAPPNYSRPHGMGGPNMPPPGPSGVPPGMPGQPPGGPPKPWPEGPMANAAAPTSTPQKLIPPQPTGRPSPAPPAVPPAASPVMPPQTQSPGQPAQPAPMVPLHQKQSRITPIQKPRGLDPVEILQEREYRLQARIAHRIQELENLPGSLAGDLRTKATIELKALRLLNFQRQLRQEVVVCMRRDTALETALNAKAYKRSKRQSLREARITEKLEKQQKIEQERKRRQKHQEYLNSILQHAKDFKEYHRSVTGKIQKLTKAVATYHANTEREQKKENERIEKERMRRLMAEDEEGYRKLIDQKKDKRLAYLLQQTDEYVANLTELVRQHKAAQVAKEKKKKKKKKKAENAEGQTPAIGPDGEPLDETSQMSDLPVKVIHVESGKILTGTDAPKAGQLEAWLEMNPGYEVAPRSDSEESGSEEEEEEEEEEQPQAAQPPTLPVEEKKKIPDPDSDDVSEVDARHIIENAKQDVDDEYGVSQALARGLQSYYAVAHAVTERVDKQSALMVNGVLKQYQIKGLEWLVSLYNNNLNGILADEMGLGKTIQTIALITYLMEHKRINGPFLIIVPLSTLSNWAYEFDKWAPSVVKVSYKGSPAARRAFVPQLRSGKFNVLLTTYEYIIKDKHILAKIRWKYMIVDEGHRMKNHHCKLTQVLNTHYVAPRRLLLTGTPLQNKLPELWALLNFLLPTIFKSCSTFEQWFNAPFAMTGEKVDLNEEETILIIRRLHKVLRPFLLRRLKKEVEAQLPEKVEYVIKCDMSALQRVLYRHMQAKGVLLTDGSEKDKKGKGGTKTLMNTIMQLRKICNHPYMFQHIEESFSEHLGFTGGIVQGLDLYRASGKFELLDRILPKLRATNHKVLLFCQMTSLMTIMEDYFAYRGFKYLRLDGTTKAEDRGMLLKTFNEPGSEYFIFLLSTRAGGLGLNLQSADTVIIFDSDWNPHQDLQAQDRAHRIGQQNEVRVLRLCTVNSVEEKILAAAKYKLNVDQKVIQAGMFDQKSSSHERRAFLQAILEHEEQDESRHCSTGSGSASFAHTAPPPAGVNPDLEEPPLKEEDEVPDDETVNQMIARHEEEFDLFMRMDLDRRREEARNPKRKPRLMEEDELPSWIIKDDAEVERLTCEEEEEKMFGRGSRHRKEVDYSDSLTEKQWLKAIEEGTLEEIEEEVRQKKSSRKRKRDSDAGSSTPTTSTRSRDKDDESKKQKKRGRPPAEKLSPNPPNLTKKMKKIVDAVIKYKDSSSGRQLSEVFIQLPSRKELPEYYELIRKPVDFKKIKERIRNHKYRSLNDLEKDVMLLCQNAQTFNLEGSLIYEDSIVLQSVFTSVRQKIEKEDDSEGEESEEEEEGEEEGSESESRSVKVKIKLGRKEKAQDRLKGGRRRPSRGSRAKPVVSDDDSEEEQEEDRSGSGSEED
Sequence of UniProt Q9Y5M8 (Q9Y5M8 whole entry, looked up): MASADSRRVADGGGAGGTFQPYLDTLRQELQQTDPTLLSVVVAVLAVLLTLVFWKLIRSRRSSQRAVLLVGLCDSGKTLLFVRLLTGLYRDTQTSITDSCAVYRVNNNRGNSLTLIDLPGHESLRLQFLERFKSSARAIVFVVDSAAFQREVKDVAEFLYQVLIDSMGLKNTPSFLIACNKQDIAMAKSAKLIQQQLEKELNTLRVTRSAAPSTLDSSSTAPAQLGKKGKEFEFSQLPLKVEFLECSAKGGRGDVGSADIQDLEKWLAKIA
Sequence of UniProt Q9BYN0 (Q9BYN0 whole entry, looked up): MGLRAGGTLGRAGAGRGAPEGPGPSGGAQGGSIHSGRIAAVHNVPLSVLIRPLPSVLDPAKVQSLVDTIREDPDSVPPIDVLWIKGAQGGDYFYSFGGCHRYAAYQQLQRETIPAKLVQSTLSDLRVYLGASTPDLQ
Sequence of UniProt Q08945 (Q08945 whole entry, looked up): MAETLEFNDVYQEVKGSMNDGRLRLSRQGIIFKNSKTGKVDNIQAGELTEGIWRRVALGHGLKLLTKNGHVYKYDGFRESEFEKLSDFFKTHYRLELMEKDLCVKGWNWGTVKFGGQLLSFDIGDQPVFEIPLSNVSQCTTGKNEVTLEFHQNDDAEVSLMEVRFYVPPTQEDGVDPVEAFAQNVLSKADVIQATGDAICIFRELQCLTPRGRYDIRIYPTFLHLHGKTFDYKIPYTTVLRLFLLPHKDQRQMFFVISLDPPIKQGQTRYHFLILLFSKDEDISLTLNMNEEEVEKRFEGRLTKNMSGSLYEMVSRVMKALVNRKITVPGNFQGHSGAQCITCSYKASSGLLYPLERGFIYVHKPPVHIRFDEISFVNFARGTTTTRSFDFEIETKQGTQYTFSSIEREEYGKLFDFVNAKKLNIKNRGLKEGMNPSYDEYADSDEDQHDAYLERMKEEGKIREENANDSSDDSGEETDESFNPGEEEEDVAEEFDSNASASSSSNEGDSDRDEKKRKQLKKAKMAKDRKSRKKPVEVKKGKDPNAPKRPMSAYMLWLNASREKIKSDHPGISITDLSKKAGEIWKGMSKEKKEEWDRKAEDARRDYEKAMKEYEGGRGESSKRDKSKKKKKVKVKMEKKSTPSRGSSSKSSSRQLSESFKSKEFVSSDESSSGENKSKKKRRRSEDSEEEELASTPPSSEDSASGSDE
Sequence of UniProt Q96CW6 (Q96CW6 whole entry, looked up): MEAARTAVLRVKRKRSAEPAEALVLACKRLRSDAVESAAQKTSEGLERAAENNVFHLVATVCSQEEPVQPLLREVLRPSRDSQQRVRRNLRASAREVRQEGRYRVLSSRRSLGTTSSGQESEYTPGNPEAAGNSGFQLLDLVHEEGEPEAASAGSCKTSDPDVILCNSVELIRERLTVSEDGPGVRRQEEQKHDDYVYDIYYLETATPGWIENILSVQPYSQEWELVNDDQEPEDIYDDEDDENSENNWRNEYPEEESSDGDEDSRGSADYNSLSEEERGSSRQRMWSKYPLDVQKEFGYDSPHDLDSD
Sequence of UniProt P04183 (P04183 whole entry, looked up): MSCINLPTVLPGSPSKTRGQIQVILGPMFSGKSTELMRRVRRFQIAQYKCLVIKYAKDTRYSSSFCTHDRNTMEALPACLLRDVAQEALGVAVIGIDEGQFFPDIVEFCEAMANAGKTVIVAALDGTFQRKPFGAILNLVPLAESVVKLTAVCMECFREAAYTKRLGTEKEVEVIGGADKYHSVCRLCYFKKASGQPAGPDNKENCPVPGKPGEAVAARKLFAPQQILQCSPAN
Sequence of UniProt P12931 (P12931 whole entry, looked up): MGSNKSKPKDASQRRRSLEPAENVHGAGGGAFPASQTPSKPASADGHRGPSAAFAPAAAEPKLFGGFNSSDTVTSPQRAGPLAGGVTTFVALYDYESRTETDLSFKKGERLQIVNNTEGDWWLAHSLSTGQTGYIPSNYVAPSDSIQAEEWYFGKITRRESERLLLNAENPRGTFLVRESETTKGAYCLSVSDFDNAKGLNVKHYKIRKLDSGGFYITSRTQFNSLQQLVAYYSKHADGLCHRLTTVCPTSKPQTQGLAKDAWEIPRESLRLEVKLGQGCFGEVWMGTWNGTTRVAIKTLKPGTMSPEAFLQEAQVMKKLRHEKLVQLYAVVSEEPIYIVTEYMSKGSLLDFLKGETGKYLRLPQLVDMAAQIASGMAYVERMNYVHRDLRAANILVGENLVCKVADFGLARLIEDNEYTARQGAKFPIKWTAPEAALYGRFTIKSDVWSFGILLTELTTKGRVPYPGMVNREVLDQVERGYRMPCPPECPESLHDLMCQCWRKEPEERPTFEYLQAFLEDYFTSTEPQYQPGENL
Sequence of UniProt Q08AE8 (Q08AE8 whole entry, looked up): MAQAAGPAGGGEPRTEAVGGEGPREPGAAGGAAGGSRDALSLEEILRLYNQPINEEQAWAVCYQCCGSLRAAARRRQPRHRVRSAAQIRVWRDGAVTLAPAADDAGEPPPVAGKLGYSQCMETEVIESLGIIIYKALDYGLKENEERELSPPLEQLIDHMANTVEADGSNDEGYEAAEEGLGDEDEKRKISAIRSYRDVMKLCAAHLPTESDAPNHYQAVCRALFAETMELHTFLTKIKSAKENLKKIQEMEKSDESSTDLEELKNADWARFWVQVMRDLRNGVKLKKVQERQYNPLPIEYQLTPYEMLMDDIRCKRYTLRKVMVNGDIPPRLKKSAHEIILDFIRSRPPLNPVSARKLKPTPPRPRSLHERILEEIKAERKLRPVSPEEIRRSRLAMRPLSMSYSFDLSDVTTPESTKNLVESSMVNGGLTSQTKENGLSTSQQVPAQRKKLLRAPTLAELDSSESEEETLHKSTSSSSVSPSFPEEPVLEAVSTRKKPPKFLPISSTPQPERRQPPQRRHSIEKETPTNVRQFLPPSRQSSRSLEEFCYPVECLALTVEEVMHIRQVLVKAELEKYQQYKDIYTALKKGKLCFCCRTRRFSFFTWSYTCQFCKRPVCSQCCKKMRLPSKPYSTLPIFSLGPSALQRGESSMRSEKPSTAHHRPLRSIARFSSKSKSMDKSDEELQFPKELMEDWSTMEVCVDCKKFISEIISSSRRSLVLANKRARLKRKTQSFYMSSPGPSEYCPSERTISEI
Sequence of UniProt Q16594 (Q16594 whole entry, looked up): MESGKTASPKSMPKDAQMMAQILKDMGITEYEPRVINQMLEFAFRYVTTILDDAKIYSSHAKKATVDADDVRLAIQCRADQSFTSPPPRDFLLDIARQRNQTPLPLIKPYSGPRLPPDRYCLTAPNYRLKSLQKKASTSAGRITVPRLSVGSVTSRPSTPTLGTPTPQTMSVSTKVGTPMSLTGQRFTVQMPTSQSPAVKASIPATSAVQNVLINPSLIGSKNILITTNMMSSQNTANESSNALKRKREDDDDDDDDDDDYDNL

| Target | log2 fold change |
| --- | --- |
| SMAP (UniProt O00193) | -0.029 |
| TGFBR1 isoform 2 (UniProt P36897) | 0.017 |
| SLC7A6OS (UniProt Q96CW6) | 0.098 |
| TK1 (UniProt P04183) | 0.016 |
| TACC2 (UniProt O95359) | 0.003 |
| TATDN2 (UniProt Q93075) | -0.52 (active) |
| STK11IP (UniProt Q8N1F8) | -0.032 |
| SRXN1 (UniProt Q9BYN0) | -0.039 |
| SSRP1 (UniProt Q08945) | 0.155 |
| STK38L (UniProt Q9Y2H1) | 0.036 |
| TAF9 (UniProt Q16594) | -0.043 |
| SP1 (UniProt P08047) | -0.057 |
| SRPRB (UniProt Q9Y5M8) | 0.029 |
| SLC38A7 (UniProt Q9NVC3) | 0.085 |
| SP100 isoform 4 (UniProt P23497) | -0.011 |
| SMARCA4 (UniProt P51532) | 0.102 |
| SLC44A2 isoform 2 (UniProt Q8IWA5) | 0.091 |
| TBC1D20 isoform 3 (UniProt Q96BZ9) | 0.293 |
| SRSF6 (UniProt Q13247) | -0.068 |
| SPIRE1 (UniProt Q08AE8) | 0.022 |
| SRC isoform 2 (UniProt P12931) | -0.104 |
| SMG1 (UniProt Q96Q15) | 0.024 |
